This is one part of a sample in which hits are shown more often than they occur.
Cycloheximide cs: affects cycloheximide protein synthesis inhibition readout, counter-screen | cell reporter, cycloheximide protein synthesis inhibition counterscreen | max response, % | 300,000 compounds, 12% hits | AID 2314; in the data active = max response mostly above about 13%, no sharp cut-off; inactive = mostly below about 14%; also: read at 38.3 µM for the half of the compounds with a filed dose; 0% is about no effect
VACV Venus inh: inhibitors of vaccinia virus (Venus reporter); Vaccinia virus Venus reporter expression, fluorescence; Potency, µM (highest dose often 36.5 µM), for the others: top-dose activity change, negative = inhibition, hits mostly inhibitors; 330,000 compounds, 0.46% hits; calls by dose curve; tested in A549 cells; also: potency is read from the fitted curve at half-maximal effect; % is scaled to controls: 0 for no effect and ±100 for the full control effect; nearly all actives have a fitted effect of over 30% in size
Vaccinia mCherry: inhibitors of vaccinia virus infection (mCherry reporter signal) | 310,000 compounds, 0.63% hits | AID 720579 | Vaccinia virus mCherry reporter infection, fluorescence | Potency, µM (top dose mostly 36.5 µM), inactives show top-dose activity change, negative = inhibition, hits mostly inhibitors; calls by dose curve; tested in A549 cells; also: potency is read from the fitted curve at half-maximal effect; % is scaled to controls: 0 for no effect and ±100 for the full control effect; nearly all actives have a fitted effect of over 35% in size
Shiga inhibitor: blocks Shiga toxin action in Vero cells | Vero cells, Shiga toxin protein synthesis inhibition reporter | inhibition, % at 38.7 µM | 290,000 compounds, 9.2% hits | AID 2315; in the data active = inhibition mostly above about 28%, no sharp cut-off; inactive = mostly below about 43%; also: 0% is about no effect
Lassa entry inh: Lassa virus entry inhibition. Potency, µM (series often up to 37.9 µM), for the others: top-dose activity change, negative = inhibition, usual class: inhibitors. 300,000 compounds, 1.2% hits. Lassa virus pseudotype entry inhibition, cell reporter; calls by dose curve; tested in HEK293 cells; also: potency is read from the fitted curve at half-maximal effect; % is scaled to controls: 0 for no effect and ±100 for the full control effect; nearly all actives have a fitted effect of over 50% in size
MARV entry inh: blocks Marburg virus binding to or entry into cells | Potency, µM (series often up to 37.8 µM), inactives show at the highest dose activity change, negative = inhibition, hits mostly inhibitors | Marburg virus pseudotyped entry inhibition, cell reporter | 300,000 compounds, 1.8% hits | AID 540276; calls by dose curve; tested in HEK293 cells; also: potency is read from the fitted curve at half-maximal effect; % is scaled to controls: 0 for no effect and ±100 for the full control effect
* hit, by the source's call; i = inactive; u = inconclusive; x = not tested or not shown; + = active, no number; [ ] = dose if it differs, or a comment.

SMILES	Cycloheximide cs	VACV Venus inh	Vaccinia mCherry	Shiga inhibitor	Lassa entry inh	MARV entry inh
CC(C)CC(=O)NC1CC(=O)N(c2ccc3c(c2)OCCO3)C1 (stereo not drawn)	x	-6%	2%	x	22%[46.1 µM]	x
Cc1cccc(NC(=O)c2cc(S(=O)(=O)N3CCc4ccccc43)ccc2F)c1C	x	-8%	-9%	x	12%[46.1 µM]	x
CC(C)c1ccc2[nH]c(O)c(N=NC(=O)c3cccc(S(=O)(=O)N4CCCCC4)c3)c2c1	-4	-25%	u	-1	u	10µM*
Cc1ccccc1NC(=O)C1CC(=O)N(Cc2ccccc2)C1 (stereo not drawn)	-1	1%	2%	-5	0%	-7%[14.2 µM]
CCOc1ccccc1NC(=O)Nc1ccncc1	5	-18%	-22%	14	6%[46.1 µM]	-6%[46.1 µM]
Cc1ccc(-c2nc(C=Nc3ccc(O)cc3)c(O)o2)cc1	44*	x	x	125*	-24%	u
COCCN(CCOC)Cc1c(O)ccc2c1O/C(=C\c1ccco1)C2=O	-1	1%	-6%	3	-17%[46.1 µM]	-4%[46.1 µM]
Cc1ccc(C(=O)N2CCN(Cc3ccc4c(c3)OCO4)CC2)cc1C	-4	x	x	-6	x	x
CC(=O)c1cc(NC(=O)c2ccccc2)c(=O)oc1C	6	-7%	-14%	-13	-1%	8%[46.1 µM]
COc1ccc(C(=O)N2CCC(C(=O)Nc3ccc(OC)cc3OC)CC2)cc1	x	0%	-11%	x	-20%[46.1 µM]	2%[46.1 µM]
COC(=O)CC=C[C@@H](C)[C@@H](COc1ccccc1Br)OC	x	x	x	x	x	12%[14.2 µM]
CCN(C(=O)C(=O)c1c[nH]c2ccccc12)c1ccccc1	18*	x	x	19	x	x
COc1ccc(/C=N/N2CCOCC2)cc1O	28*	-1%	-8%	48*	-1%	u
Cc1sc2ncn(CC(=O)NCCCC(=O)N3CCCCC3)c(=O)c2c1C	-7	10%	-13%	-3	11%[46.1 µM]	-18%[46.1 µM]
COc1ccc(/C=C2\SC(=N)N(c3nccs3)C2=O)cc1OC	14*	-9%	-15%	-1	-24%[46.1 µM]	u
COc1ccc(/C=N/NC(=O)c2ccn[nH]2)cc1CN1CCOCC1	22	6%	-11%	42	10%[46.1 µM]	-1%[46.1 µM]
Cc1[nH]c2ccccc2c1/C=C/c1nc2ccccc2c(=O)n1CCO	25*	u	u	49*	11µM*	u
CCn1c(=N)n(CC(O)COc2cccc(C)c2)c2ccccc21 (stereo not drawn)	-5	x	x	1	0%	u
CC(=O)n1cc(N(C(=O)CCl)c2ccc(Cl)cc2)c2ccccc21	27*	x	x	61*	x	x
CC1=C(C)CC(C(=O)Nc2nccs2)C(C(=O)O)C1 (stereo not drawn)	1	-6%	i	8	1%[46.1 µM]	-9%[46.1 µM]
O=C(Nc1ccc(F)cc1F)Nc1ccc(F)cc1F	30*	9%	i	86*	u	-23%[46.1 µM]
O=C(Cn1cc2ccccc2n1)N1CCOc2ccc(C(O)C3CCCCC3)cc2C1 (stereo not drawn)	x	-8%	-21%	x	x	x
NC(=O)C1=C[C@@H](c2ccccc2)C[C@@H](OCCCCO)O1	x	-10%	i	x	x	x
O=C(NCc1cccs1)c1ccc(CSc2nc3ccncc3n2Cc2ccccc2F)cc1	x	-18%	u	x	x	u
CN(C)/C=C/C(=O)c1ccc(Oc2ccccc2)cc1	34*	-21%	-4%	83*	u	u
SMILES	Cycloheximide cs	VACV Venus inh	Vaccinia mCherry	Shiga inhibitor	Lassa entry inh	MARV entry inh
Cc1ccc(CNC(=O)CCc2c(C)nn(-c3ccc(N4CCCCC4)nn3)c2C)cc1	x	-11%	-5%	x	7%[46.1 µM]	x
Cc1ccsc1CN(C(=O)c1ccc(OCC(C)C)cc1)C1CCS(=O)(=O)C1 (stereo not drawn)	x	-3%	-3%	x	8.9µM*	3%[46.1 µM]
O=C(/C=C/c1ccc2c(c1)OCO2)Nc1nc(-c2ccccc2)cs1	2	u	u	39	-27%	u
O=c1cc(-c2ccc(O)c(O)c2)oc2ccc3ccccc3c12	x	-23%	-25%	x	u	u
COC(=O)c1sc2ncccc2c1OCc1ccc(Cl)cc1	-2	x	x	-4	-9%	8.2µM*
O=C(c1ccco1)N1CCN(Cc2c(F)cccc2Cl)CC1	39*	x	x	50*	x	x
COc1ccc(-n2nc(C(=O)NCC(=O)N3CCC4(CC3)OCCO4)c3ccccc3c2=O)cc1	10	-6%	-2%	25	x	u
CCCOc1ccc(CSc2n[nH]c(C)n2)cc1	32*	-10%	i	55*	u	u
Cc1ccc(C(=O)Nc2ccc3oc(-c4ccncc4)nc3c2)c(Cl)c1	x	-13%	-2%	x	0%[46.1 µM]	u
CCOC(=O)c1cccc(NC(=O)CSc2nnc(-c3ccoc3C)n2CCOC)c1	9.2*	-20%	u	9	2%	3%

From PubChem BioAssay
